The list is not random: actives were taken first. Their share in the collection is about 19%.
DT40 TDP1 CPT = DT40-hTDP1 cell growth loss with CPT. hit rate 12% among 420,000. chicken DT40 Tdp1-/-;hTDP1 cells + 20 nM CPT, ATP luminescence, 48 h. Potency, µM (doses to about 46.2 µM), usual class: inhibitors; also: nearly all actives have a fitted effect of over 55% in size
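Cell growth measured by CellTiter-Glo luminescence after a minimum 48 h, 37 C compound exposure with 20 nM CPT in Tdp1-knockout DT40 cells stably expressing hTDP1, seeded 400/well; qHTS titration format.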
IL1B secr inh = blocks inflammasome-driven IL-1 beta release | hit rate 4.7% among 360,000 | activity change, % at 57.5 µM | THP-1 LPS/ATP IL-1B secretion, AlphaLISA, 16 h; stronger effect = lower value; in the data active = activity change below about -50%; inconclusive = mostly about -30% to -49%
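THP-1 cells pretreated 1 hr with compounds (up to 57.5 uM final), then stimulated with LPS (250 ng/mL final) plus ATP (1.25 mM final); secreted IL-1B measured by AlphaLISA after 16 hr, decreased signal indicating inhibition.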
HT1080-NT tox = kills 2HG-producing HT-1080-NT fibrosarcoma cells. HT-1080-NT fibrosarcoma viability, CellTiter-Glo ATP luminescence, 48 h. Potency, µM (series often up to 46.1 µM), usual class: cytotoxic. hit rate 1.6% among 360,000. AID 686970;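 also: NT is the 2HG producing partner of a matched IDH1 knockdown line; nearly all actives have a fitted effect of over 55% in size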
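HT-1080-NT; 750 cells/well; 5% FBS RPMI; 48 h compound, 37 degrees C; CellTiter-Glo luminescence; curve fitting and curve-class assignment.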
TDP1 cell noCPT = qHTS for Inhibitors of human tyrosyl-DNA phosphodiesterase 1 (TDP1): qHTS in cells in absence of CPT; hit rate 15% among 420,000; DT40 Tdp1-/- hTDP1 cells, no CPT, ATP luminescence, 48 h; Potency, µM (series often up to 46.2 µM), hits mostly inhibitors; also: nearly all actives have a fitted effect of over 55% in size
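A cellular qHTS used chicken DT40 cells lacking endogenous Tdp1 but carrying stably transfected human TDP1. Compounds were applied without camptothecin, and cell growth kinetics were judged by ATP-dependent luminescence after ≥48 hr.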
HT1080 IDH1KD tx = HT-1080 IDH1 knockdown cell toxicity (counter line). Potency, µM (titrated, usually from 46.1 µM), hits mostly cytotoxic. hit rate 2% among 360,000. HT-1080 IDH1 knockdown viability, ATP luminescence, 48 h
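Knockdown cells (IDH1KD HT-1080) received compounds 2 h after plating at 750 cells/well and were kept 48 h at 37 °C in 5% FBS RPMI. A CellTiter-Glo luminescence read gave % activity for curve fitting.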
Numbers stand for hits; [ ] = remark or other dose. Unless noted, calls follow the shape of the dose curve; as a rule, active = well fitted curve in the direction sought with a large enough effect; inconclusive = small, poorly fitted or top-dose-only effect, or another doubt; inactive = no such curve, though single readings can be large; an effect the other way counts as inactive or inconclusive.

Screening COc1ccc(OC)c(Nc2nc3ccccc3n3c(C)nnc23)c1 returned DT40 TDP1 CPT inactive and TDP1 cell noCPT inactive.
`C=CCOC(=O)Nc1nc(CCNC(=O)OCc2ccccc2)c(C(=O)O)s1` gave DT40 TDP1 CPT inactive, IL1B secr inh inactive, HT1080-NT tox inactive, TDP1 cell noCPT inactive and HT1080 IDH1KD tx inactive.
Screening COc1ccc2c(c1)c(=O)oc1cc(OC(C(=O)O)c3ccccc3)ccc12 (stereo unspecified) returned DT40 TDP1 CPT inactive, IL1B secr inh inactive, HT1080-NT tox inactive, TDP1 cell noCPT inactive and HT1080 IDH1KD tx inactive.
Screening COc1cc(C(=O)C(=O)N2CCN(c3ccc(C)cc3)CC2)cc2ccccc12 returned DT40 TDP1 CPT 14.6µM, IL1B secr inh inactive, HT1080-NT tox inactive, TDP1 cell noCPT 14.6µM and HT1080 IDH1KD tx inconclusive.
For CC1(C(=O)Nc2ccc3nc[nH]c3c2)CCN1C(=O)C1(c2ccccc2)CCCC1 (stereo unspecified) the results were DT40 TDP1 CPT inactive, IL1B secr inh inactive, HT1080-NT tox inactive, TDP1 cell noCPT inconclusive and HT1080 IDH1KD tx inactive.
Cc1ccc(Cl)cc1N1CCN(C(=O)CCC(=O)O)CC1 was read as DT40 TDP1 CPT inactive, IL1B secr inh inactive, HT1080-NT tox inactive, TDP1 cell noCPT inactive and HT1080 IDH1KD tx inactive.
C=CCNC(=S)Nc1sc2c(c1C(=O)OCC)CC(C(C)C)OC2 (stereo unspecified) was read as DT40 TDP1 CPT inactive, IL1B secr inh inactive, HT1080-NT tox 6.31µM, TDP1 cell noCPT inactive and HT1080 IDH1KD tx 7.94µM.
For Cn1ccnc1C1CCCCN1C(=O)c1cc(COc2ccc(F)cc2Cl)on1 (stereo unspecified) the results were DT40 TDP1 CPT inconclusive, IL1B secr inh inconclusive, HT1080-NT tox inactive, TDP1 cell noCPT inconclusive and HT1080 IDH1KD tx inactive.
O=C(Nc1cccc(S(=O)(=O)Nc2ccccc2F)c1)c1ccc2ccccc2n1 was read as DT40 TDP1 CPT inconclusive, IL1B secr inh -51, HT1080-NT tox inactive, TDP1 cell noCPT 23µM and HT1080 IDH1KD tx inactive.
For CNC(=O)c1cnc2sc(N3CCCCCC3)nn2c1=O the results were DT40 TDP1 CPT inactive and TDP1 cell noCPT inactive.
CCOc1ccccc1NC(=O)C(C)SCc1ccccc1 (stereo unspecified) was read as DT40 TDP1 CPT inactive, IL1B secr inh inactive, HT1080-NT tox inactive, TDP1 cell noCPT inactive and HT1080 IDH1KD tx inactive.
Fc1cccc(Cc2c(-c3cccc(Br)c3)nc3c(Cl)cc(C(F)(F)F)cn23)c1 was read as DT40 TDP1 CPT inactive, IL1B secr inh inactive, HT1080-NT tox inactive, TDP1 cell noCPT inactive and HT1080 IDH1KD tx inactive.
Screening CCOC(=O)c1cc(-c2ccc(F)cc2)n(CCC(=O)NC2CCN(Cc3ccccc3)CC2)c1C returned DT40 TDP1 CPT 16.4µM, IL1B secr inh inconclusive, HT1080-NT tox inconclusive, TDP1 cell noCPT 14.6µM and HT1080 IDH1KD tx inconclusive.
COC(=O)c1ccccc1NC(=O)CCCn1c(=O)c2cccn2c2cccnc21 was read as DT40 TDP1 CPT inactive and TDP1 cell noCPT inactive.
N#CC1=C(N)N(c2ncn[nH]2)C2=C(C(=O)CCC2)C1c1ccc(F)cc1 (stereo unspecified) was read as DT40 TDP1 CPT inactive, IL1B secr inh inactive, HT1080-NT tox inactive, TDP1 cell noCPT inactive and HT1080 IDH1KD tx inactive.
O=C(Nc1cccnc1Cl)c1ccc2c(Cl)c3c(nc2c1)CCC3 was read as DT40 TDP1 CPT inconclusive, HT1080-NT tox inactive, TDP1 cell noCPT inconclusive and HT1080 IDH1KD tx inactive.
COc1cc2c(cc1OC)C(c1ccc(-c3ccc(Cl)c(Cl)c3)o1)=NCC2 was read as DT40 TDP1 CPT 4.1µM, IL1B secr inh -59, HT1080-NT tox inconclusive, TDP1 cell noCPT 1.8µM and HT1080 IDH1KD tx 23µM.
For O=C(Cc1ccccc1)NCC(=O)OCC(=O)c1ccc([N+](=O)[O-])cc1 the results were DT40 TDP1 CPT inconclusive, IL1B secr inh -72, HT1080-NT tox inactive, TDP1 cell noCPT inconclusive and HT1080 IDH1KD tx inactive.
Screening CCCN1C(=O)/C(=C\c2ccncc2)SC1=Nc1ccccc1 returned DT40 TDP1 CPT inconclusive, IL1B secr inh -98, HT1080-NT tox inactive, TDP1 cell noCPT inconclusive and HT1080 IDH1KD tx inactive.
CC(=O)Nc1cc(-c2ccsc2)cn2c(-c3ccc(F)cc3)cnc12 was read as DT40 TDP1 CPT 16.4µM, IL1B secr inh inactive, HT1080-NT tox inconclusive, TDP1 cell noCPT 18.4µM and HT1080 IDH1KD tx inconclusive.
Screening CC1(C)CC2(CC(c3ccccc3F)c3ccc(O)c(O)c3O2)NC(=S)N1 (stereo unspecified) returned DT40 TDP1 CPT inconclusive, IL1B secr inh inactive, HT1080-NT tox inactive, TDP1 cell noCPT 23.1µM and HT1080 IDH1KD tx inactive.
CCC/C=C/c1ccc(CN2C(C(C)C)C(=O)N(Cc3cn(CC4CCCCC4)nn3)CCS2(=O)=O)cc1 (stereo unspecified) was read as DT40 TDP1 CPT 16.4µM, IL1B secr inh inactive, HT1080-NT tox inconclusive, TDP1 cell noCPT 11.6µM and HT1080 IDH1KD tx inconclusive.
Screening O=C1OC(CN2CCOCC2)CN1/N=C/c1ccc([N+](=O)[O-])o1 (stereo unspecified) returned DT40 TDP1 CPT inactive and TDP1 cell noCPT inactive.
COc1ccccc1CCNC(=O)C1CCN(c2nnc(C)c3c(C)n(-c4ccc(C)cc4)nc23)CC1 was read as DT40 TDP1 CPT 4.6µM, IL1B secr inh inactive, HT1080-NT tox inactive, TDP1 cell noCPT 2.9µM and HT1080 IDH1KD tx inactive.
Screening CCN1C(=O)S/C(=C/c2ccc(Oc3ccc([N+](=O)[O-])cn3)c(OC)c2)C1=O returned DT40 TDP1 CPT inconclusive, IL1B secr inh inactive, HT1080-NT tox inconclusive, TDP1 cell noCPT 13µM and HT1080 IDH1KD tx inactive.
For O=C(c1c(F)cccc1F)N1CCC(n2nnc3cc(C(F)(F)F)ccc32)CC1 the results were DT40 TDP1 CPT inactive, IL1B secr inh inactive, HT1080-NT tox inactive, TDP1 cell noCPT inconclusive and HT1080 IDH1KD tx inactive.
For Cc1ccccc1C(=O)N1CCC(C(=O)Nc2ccc(C)c(S(=O)(=O)N3CCCCC3)c2)CC1 the results were DT40 TDP1 CPT 13µM, IL1B secr inh inactive, HT1080-NT tox inactive, TDP1 cell noCPT 5.8µM and HT1080 IDH1KD tx inactive.
For CC(C)CCCC(C)NS(=O)(=O)Cc1ccccc1 (stereo unspecified) the results were DT40 TDP1 CPT inactive, IL1B secr inh inactive, HT1080-NT tox inactive, TDP1 cell noCPT inactive and HT1080 IDH1KD tx inactive.
`CC(C)OC(=O)CCCCCN1C(=O)CSC1=S` gave DT40 TDP1 CPT inactive, IL1B secr inh -56, HT1080-NT tox inactive, TDP1 cell noCPT inactive and HT1080 IDH1KD tx inactive.
`C(=C\c1ccccc1)/C=N/Nc1nc2ccccc2[nH]1` gave DT40 TDP1 CPT 7.3µM, IL1B secr inh inactive, HT1080-NT tox inconclusive, TDP1 cell noCPT 7.3µM and HT1080 IDH1KD tx inconclusive.
`N#C/C(=C\c1cccs1)C(=O)NCc1ccccc1` gave DT40 TDP1 CPT 12µM, IL1B secr inh inactive, HT1080-NT tox inactive, TDP1 cell noCPT 21µM and HT1080 IDH1KD tx inactive.

High-throughput results: PubChem, National Center for Advancing Translational Sciences (NCATS)
